Test results from PubChem BioAssay (Tox21).
Several values for one entry are separate records, joined by “and”; a condition that tells them apart may be missing. Equal entries are not always repeated. Inconclusive results are not listed. Where a call stands in place of a potency, no number is given. Activity calls are given as the source filed them. Calls come from the whole dose curve; as a rule, active = well fitted cell-killing curve with a large enough effect in the repeat runs; inconclusive = weak or mixed curves, or effect the other way; inactive = flat fitted curve, though single readings scatter.

Assay: qHTS assay to identify small molecule agonists of the androgen receptor (AR) signaling pathway in the presence of an antagonist - cell viability counter screen (AID 1259379); note: nearly all actives have a fitted effect of over 25% in size
Conditions: MDA-kb2 viability, CellTiter-Fluor, 16 h; series mostly up to 92.4 µM
Description: National Center for Advancing Translational Sciences [NCATS]
NIH Chemical Genomics Center [NCGC]
U.S. Environmental Protection Agency [EPA]
National Institutes of Environmental Health Sciences [NIEHS]
National Toxicology Program [NTP]
U.S. Food and Drug Administration [FDA]
Androgen receptor (AR) is an important member of nuclear receptor family. Its signaling plays a critical role in AR-dependent prostate cancer and other androgen related diseases. Considerable attention has been given in the past decades to develop methods to study and screen for the environmental chemicals that have the potential to interfere with metabolic homeostasis, reproduction, developmental and behavioral functions. Therefore AR binding assay for screening against androgen agonists and antagonists can be used to identify potential endocrine disruptors.
MDA-kb2 cells (from ATCC, deposited by Wilson et al.) are human breast carcinoma cells that were stably transfected with a luciferase reporter gene under control of the MMTV promoter that contains response elements for both androgen receptor (AR) and glucocorticoid receptor (GR). This particular screening for measuring luciferase reporter gene activity using MDA-kb2 cells against Tox21 10K library compounds is a confirmation study on agonist mode screening in the presence of AR-antagonist compound (Nilutamide) at 3.0uM final concentration. The cytotoxicity of the compounds was tested in parallel by measuring the cell viability using CellTiter-Fluor assay system (Promega, Madison, WI) in the same wells.
Tox21 Assay Protocol Summary:
MDA-kb2 cells (cells cultured without CO2) were dispensed at 3,000 cells/well in 4uL of culture medium into white wall/solid-bottom 1536-well plates (Corning Life Sciences, Corning, NY) using a Multidrop Combi (Thermo Fisher Scientific Inc., Waltham, MA) dispenser. The assay plates were incubated at 37C and 0% CO2 for 5hr. One uL of 3.0uM (final concentration) Nilutamide or assay buffer was added using two separate tips of Flying Reagent Dispenser (FRD, Aurora Discovery, San Diego, CA). Then 23nL of compounds dissolved in DMSO at 15 concentrations and positive controls were transferred to the assay plates using a Pintool station (Wako, San Diego, CA). The assay plates were incubated at 37C and 0% CO2 for 16 hr. After 15hr incubation at 37C, 1uL/well CellTiter-Fluor reagent (Promega Corporation) was added to each well of the assay plates using FRD. After 1hr incubation at 37C and 0% CO2, the fluorescence signal was measured using a ViewLux plate reader (PerkinElmer, Shelton, CT).
Potency is the fitted concentration of half-maximal effect.

SMILES | Potency
Cc1cc(Cc2ccc(N)c(C)c2)ccc1N | inactive
ClC1=C(Cl)C(Cl)(Cl)C(Cl)=C1Cl | 43.3 µM (active)
NCCNCCNCCNCCN | inactive
CCCCC(CC)COC(C)=O (stereo not given) | inactive
CCCCCCCCCCC=CC1CC(=O)OC1=O (stereo not given) | inactive
CC1CC(OC(=O)c2ccccc2O)CC(C)(C)C1 (stereo not given) | inactive
CCOC(=O)/C=C\C(=O)OCC | inactive
C=C(C)C(=O)OCCCCCC | inactive
CC[Si](OC(C)=O)(OC(C)=O)OC(C)=O | inactive
O=C1N=C(O)CN1/N=C/c1ccc(-c2ccc([N+](=O)[O-])cc2)o1 | 30.6 µM (active) and 23.7 µM (active)
CC(C)NCC(O)COc1cccc2ccccc12 (stereo not given) | inactive
CC1=C(/C=C/C(C)=C/C=C/C(C)=C/CO)C(C)(C)CCC1 | inactive
CCCCCC/C=C/CCCCCCCC(=O)O | inactive
COC(=O)c1ccc(C(=O)OC)cc1 | inactive
Cc1cc(NS(=O)(=O)c2ccc(N)cc2)no1 | inactive
O=c1c(-c2ccc(O)cc2)coc2cc(O)ccc12 | inactive
O=C(Oc1ccccc1)c1ccc(O)cc1 | inactive
CC1(C)CC(N=C=O)CC(C)(CN=C=O)C1 (stereo not given) | inactive
Nc1c(S(=O)(=O)O)cc(Br)c2c1C(=O)c1ccccc1C2=O | 27.3 µM (active)
O=C(O)c1ccc([N+](=O)[O-])cc1 | inactive

SMILES | Potency
C=C(C)C(=O)OCCC[Si](OC)(OC)OC | inactive
O=C(O)c1cc(-c2ccccc2)nc2ccccc12 | inactive
c1ccc2ccccc2c1 | inactive
Cc1ccc(N)c(S(=O)(=O)O)c1 | inactive
CC(C)(CO)COC(=O)C(C)(C)CO | inactive
C=C1CC[C@H](O)CC1=C/C=C1\CCC[C@]2(C)[C@@H]([C@H](C)/C=C/[C@H](C)C(C)C)CC[C@@H]12 | inactive
O=C1O[C@H](CO)[C@@H](O)[C@H](O)[C@H]1O | inactive
CCCCOCCOCCOC(=O)CCCCC(=O)OCCOCCOCCCC | inactive
COCC(C)O (stereo not given) | inactive
C[C@@H]1O[C@@H](OC[C@H]2O[C@@H](Oc3c(-c4ccc(O)c(O)c4)oc4cc(O)cc(O)c4c3=O)[C@H](O)[C@@H](O)[C@@H]2O)[C@H](O)[C@H](O)[C@H]1O | inactive
Oc1ccc2ccccc2c1 | inactive
CN(CCOc1ccc(CC2SC(=O)NC2=O)cc1)c1ccccn1 (stereo not given) | inactive
CC(=O)CCc1ccccc1 | inactive
CC#C[C@]1(O)CC[C@H]2[C@@H]3CCC4=CC(=O)CCC4=C3[C@@H](c3ccc(N(C)C)cc3)C[C@@]21C | inactive
Cc1ccc(C)c(C)c1 | inactive
CCCCCCOC(C)=O | inactive
O=[N+]([O-])C(CO)(CO)CO | inactive
CN(C)c1ccc(C(=N)c2ccc(N(C)C)cc2)cc1 | 30.3 µM (active) and 26.3 µM (active)
COC(=O)c1ccccc1O | inactive
CCOC(=O)[C@H](CCc1ccccc1)N[C@@H](C)C(=O)N1Cc2ccccc2C[C@H]1C(=O)O | inactive
